From PubChem BioAssay (EPA / NIEHS)
Active and inactive are the calls of the source. How the source made its calls: active means hit-call score of the fitted dose curve at least 0.9, where 1 is the maximum; inactive means score below 0.9.

Experiment: Tanguay_ZF_120hpf_MUSC: Oregon State University Tanguay Lab 120 Hour Post-fertilization zebrafish Assay for Muscle Malformation (AID 2284401)
Summary of the method: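 Scored as a binary brightfield endpoint at 120 hpf, fitted versus DMSO. Single dechorionated wild-type (Tropical 5D) zebrafish embryos per well, statically exposed at 28C from 6 hpf onward with final DMSO 0.64%.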

| Compound | outcome |
| --- | --- |
| O=C(O)C(F)(F)C(F)(F)C(F)(F)C(=O)O | inactive |
| C=CC(=O)OCC(F)(F)C(F)(F)C(F)(F)COC(=O)C=C | inactive |
| C=C(C)C(=O)OCC(F)(F)C(F)(F)C(F)(F)C(F)(F)C(F)(F)C(F)(F)C(F)(F)F | inactive |
| OCC(F)(F)C(F)(F)C(F)(F)C(F)(F)C(F)(F)C(F)(F)C(F)(F)C(F)(F)CO | inactive |
